{
  "source": "the supplement of paper PMC6555819",
  "data": [
    {"tested_on": "VDR:RXRa (NR concentration 270 nM, RXRa partner concentration 90 nM)", "assay": "PBM binding z-score (relative to random genomic background probes); higher = stronger binding; sequences stand for … in GC…GCGATTGACAGCGTAGAATGAAGG", "procedure": "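Protein-binding microarray (Agilent 4x180K custom design, double-stranded 60-nt probes: 5' GC cap, 34-nt variable region, 24-nt constant primer region; full probe sequence given). Purified or IVT nuclear receptor:RXRα heterodimers (3:1 NR:RXRα, mostly 270:90 nM) or homodimers were incubated for 1 h in PBS with 2% milk and no ligand, then detected with Alexa488 antibodies. Fluorescence from o1-orientation probes (~5 replicates averaged) was converted to z-scores against 500 random hg19 background probes. Variable regions are seed direct-repeat (DR0–DR5) sites, all their single-nucleotide variants and half-site ablations.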", "values": [
      {"sequence": "CAGACTGGGGCAGAAAGGTTACCATACCATCCGG", "PBM binding z-score": 1.44},
      {"sequence": "ATCGAAAGGTCGTGTGGTGAGTATACAGAAAGGC", "PBM binding z-score": 3.66},
      {"sequence": "TATACAGGGACAAAGGCCAGAGTACGAATGTCGA", "PBM binding z-score": 0.123},
      {"sequence": "TCTTGTAGATCAATAGAGTTTAAGAAAGTGCGCT", "PBM binding z-score": 1.23},
      {"sequence": "GCTATTAGTTGAGAGGGCAACCGAATGATTCTCG", "PBM binding z-score": 0.311},
      {"sequence": "TCGAGTAGGTTAGTCGGGGCATTCATCCAACATA", "PBM binding z-score": 2.37},
      {"sequence": "CGAACTAGCTCAGAACAGGACAGTGAAGGATGAT", "PBM binding z-score": -0.427},
      {"sequence": "CAAACTAGGTCACGGGAAGGTCAAAGTCCGCATG", "PBM binding z-score": 6.27},
      {"sequence": "ATATCTAGGTTAGCTGGGGTCATTCAGACTAGGC", "PBM binding z-score": 6.03},
      {"sequence": "ATACCAAGGTGATCGTGAGGTCGTTGATACTAAC", "PBM binding z-score": 3.23},
      {"sequence": "CGTCCAAGGTCAGCAGGCCAGTGAAAGCGACGTG", "PBM binding z-score": 2.58},
      {"sequence": "TCAGACAGGTGCAGGTAACTCAGGTACGCAGTCG", "PBM binding z-score": 0.362},
      {"sequence": "TCTAATAGTTGAAGGGCAACCGACGAGTCCGTTT", "PBM binding z-score": 0.759},
      {"sequence": "TCTTGTTGGTCACGGAGGTCACACACGACGGGTA", "PBM binding z-score": 6.07},
      {"sequence": "TCATATAGGTAATACAGGTGAAAATCGGCATCTA", "PBM binding z-score": 1.32},
      {"sequence": "ACTAGCAGGCCCAGGGTCACTCAAGATTAGTCCG", "PBM binding z-score": 2.19},
      {"sequence": "TGAATGAGGTTAAAGACCAGGGAACGTGGCGTCG", "PBM binding z-score": 1.09},
      {"sequence": "TCTTGTAGATCAAAGGTTAAGAGAGCCGAAGCCT", "PBM binding z-score": 1.29},
      {"sequence": "CAAACTAGGTCAAGAGGTCTAAGTCCGCTTCCCG", "PBM binding z-score": 3.91},
      {"sequence": "CGTCCAAGGTCAAGGTCAGCGAAAGAGACTCGAA", "PBM binding z-score": 4.97},
      {"sequence": "AATACACGGTCACTAGGCCAGAGTAGGTACGAAT", "PBM binding z-score": 0.248},
      {"sequence": "TCTAGTTGCTCACGGAGGTCACACACGACGGGTA", "PBM binding z-score": 3.64},
      {"sequence": "CCTACTGGGCCATCATGTCATTGATATCAACGTT", "PBM binding z-score": 0.0429},
      {"sequence": "TAGCCTAGGTCATGGGCCAGTAAACCACGCGAAC", "PBM binding z-score": 2.07},
      {"sequence": "TCATATAGGTAAACCGGTGAAAGTCCGTAAGTTA", "PBM binding z-score": 0.87},
      {"sequence": "TTTTGTAGATCAATAGAGGTTAAGAAAGTGCGCT", "PBM binding z-score": 2.09},
      {"sequence": "CTTAGCAGGCCAATCTGGGTCACTCAAGGCTTGA", "PBM binding z-score": 0.462},
      {"sequence": "GCGACTGGTGCAAAGCAGGTTACCATAAGGTTGG", "PBM binding z-score": -0.134},
      {"sequence": "TCTCGGAGGACACGAGAGGTCAGAGCTCGACATC", "PBM binding z-score": 3.41},
      {"sequence": "TCTCGGAGGACACGAAGGTCAGAGTTTTCCAGAG", "PBM binding z-score": 2.41},
      {"sequence": "CAAACTAGGTCAAAGGTCAAAGTGGAGCCAACCA", "PBM binding z-score": 6.72},
      {"sequence": "CCTTCTGGGCCATCAGGTCATTGATATCAACGTT", "PBM binding z-score": 1.81},
      {"sequence": "AGAATGAGGTAATTAAGATCAGGGAATTGCGGTC", "PBM binding z-score": 0.215},
      {"sequence": "GGAACGAGGGCAAAGTTGATACCATCTGTCGACG", "PBM binding z-score": 1.48},
      {"sequence": "GCTCGGAGGACAAGTTCAGAGCTTTGTCCGTAGA", "PBM binding z-score": 0.733},
      {"sequence": "TTACCAAGGTGAAAGTCGTTGATCCCTCTGTAGA", "PBM binding z-score": 0.25},
      {"sequence": "CGTCCAAGGTCAATGGTAGGTCAGTGAAAGCATT", "PBM binding z-score": 4.89},
      {"sequence": "GCTTACGGGTCAAAGGTTATAGGATGAATAGAAT", "PBM binding z-score": 5.56},
      {"sequence": "ACTTACGGGTCAACGAGGTTGTAGCACGCGTATA", "PBM binding z-score": 7.54},
      {"sequence": "TCGGGTAGGTTAGTCGGGGCATTCAGCCAACATA", "PBM binding z-score": 2.88}
    ]}
  ]
}
